The record followed here is paper PMC5540273 (PLoS ONE, 2017).

The test system of one test is HIPK2. The settings on record: concentration: 1 μM, replicates: in singlicate, n = 1.
In another test the test system is HIPK3. The settings on record: concentration: 1 μM, replicates: in singlicate, n = 1.
Another test concerns HIPK4. The settings on record: concentration: 1 μM, replicates: in singlicate, n = 1.
A further test deals with HPK1. The settings on record: concentration: 1 μM, replicates: in singlicate, n = 1.
The next test deals with HUNK. The following applies: concentration: 1 μM, replicates: in singlicate, n = 1.
For the next test, the system named is ICK. The settings on record: concentration: 1 μM, replicates: in singlicate, n = 1.
The subject of a further test is IGF1R. The following applies: concentration: 1 μM, replicates: in singlicate; n = 1.
For a further test, the system named is T1, IKK-alpha.
T1 construct: gene CHUK
The settings on record: concentration: 1 μM, replicates: in singlicate, n = 1.

The test system of the next test is T2, IKK-beta.
T2 construct: gene IKBKB
The following applies: concentration: 1 μM, replicates: in singlicate; n = 1.

In a further test the test system is T3, IKK-epsilon.
T3 construct: gene IKBKE
The following applies: concentration: 1 μM, replicates: in singlicate, n = 1.

“And” between values parts separate entries of the source, which are not always exact repeats. Identical values can stand only once. Like-named read-outs stand apart in the source and are kept apart here.
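Further: KINOMEscan kinase panel screen.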

For `Clc1cccc(-c2nc(Nc3ccncc3)c3ccccc3n2)c1` [GW873004], the “%Inh” value in the test with HIPK2 is 25%; with HIPK3, 2%; with HIPK4 it was 22%; in the test on HPK1, 0%; in the test with HUNK, 53%; with ICK, 0%. Moreover, the “%Inh” value in the test on IGF1R, in the test with IKK-alpha, in the test on IKK-beta and in the test on IKK-epsilon was 0% each time.

Consider `COc1ccc(NC(=O)Nc2ccc(C)c(-c3ccc(C(=O)Nc4ccncc4)cc3)c2)cc1` [GSK1398475], for which the “%Inh” value with HIPK2 amounted to 0%; with HIPK3, 4%; with HIPK4 it was 0%; in the test with HPK1 it was 47%; with HUNK, 7%; in the test with ICK, 0%. In addition, the “%Inh” value in the test on IGF1R, in the test with IKK-alpha, in the test on IKK-beta and in the test on IKK-epsilon was 0% in each case.

`CCn1c(-c2ccncc2)nc2cnccc21` [SB-735216]: the “%Inh” value in the test with HIPK2 turned out to be 18%; in the test on HIPK3, 24%; with HIPK4, 15%; in the test on HPK1, 0%; with HUNK it was 27%; with ICK it was 10%. The “%Inh” value was found to be 0% with IGF1R, 20% with IKK-alpha, 23% in the test with IKK-beta and 10% in the test with IKK-epsilon.

For the molecule `Fc1cccc(COc2ccc(Nc3ncnc4sc(-c5ccc[nH]5)cc34)cc2Cl)c1` [GW707818], the “%Inh” value in the test on HIPK2 is recorded as 0%; in the test with HIPK3 it was 1%; with HIPK4 it was 0%; in the test with HPK1, 39%; in the test on HUNK, 10%; with ICK, 0%. In addition, the “%Inh” value with IGF1R, in the test on IKK-alpha, in the test on IKK-beta and with IKK-epsilon was 0% in each case.

Take `FC(F)(F)c1cc(Nc2nccc(-c3c(-c4ccc(Cl)cc4)nn4ncccc34)n2)ccc1Cl` [GW829351]: the “%Inh” value was 0% in the test on HIPK2; 0% in the test on HIPK3; 0% in the test with HIPK4; 0% with HPK1; 67% in the test with HUNK; 0% in the test on ICK. The “%Inh” value in the test with IGF1R, in the test with IKK-alpha, in the test on IKK-beta and in the test with IKK-epsilon was 0% in each case.

For the molecule `CC(C)(C)c1ccc(-n2cnc3c(N)ncnc32)cc1` [SKF-97263], the “%Inh” value came out at 0% in the test on HIPK2; 6% with HIPK3; 0% in the test with HIPK4; 60% in the test on HPK1; 14% in the test with HUNK; 17% in the test with ICK. Further, the “%Inh” value in the test with IGF1R was found to be 11%; in the test on IKK-alpha, 0%; with IKK-beta, 7%; in the test on IKK-epsilon, 19%.

As for `Nc1n[nH]c2nnc(-c3ccccc3)cc12` [SB-517389], the “%Inh” value stood at 55% in the test on HIPK2; 83% with HIPK3; 0% with HIPK4; 35% in the test on HPK1; 32% in the test with HUNK; 6% in the test on ICK. Besides, the “%Inh” value in the test with IGF1R was 0%; in the test on IKK-alpha, 6%; with IKK-beta it was 23%; with IKK-epsilon it was 22%.

`N#Cc1ccc(Oc2ccc(Nc3ncnc4cc[nH]c34)cc2Cl)cc1`: the “%Inh” value in the test with HIPK2 is on record as 32%; in the test on HIPK3, 10%; in the test on HIPK4, 4%; in the test on HPK1, 0%; in the test on HUNK, 1%; in the test on ICK it was 0%. For the same molecule, the “%Inh” value was determined as 0% in the test on IGF1R, 2% with IKK-alpha, 17% in the test on IKK-beta and 12% in the test with IKK-epsilon.

For `COc1ccc(-c2nc3n(c2-c2ccncc2)CCC3)cc1` [SKF-104493], the “%Inh” value was 11% and 0% in the test with HIPK2 (1 µM); 0% and 17% in the test on HIPK3 (1 µM); 2% and 0% in the test with HIPK4 (1 µM); 17% and 0% in the test on HPK1 (1 µM); 35% and 0% in the test on HUNK (1 µM); 32% and 10% in the test on ICK (1 µM). Besides, the “%Inh” value is 0% with IGF1R; 1% and 0% in the test with IKK-alpha (1 µM); 0% with IKK-beta; 0% and 20% with IKK-epsilon (1 µM).

With `COC(=O)c1c(-c2ccccc2)c2cc(Cl)ccc2c(=O)n1Cc1ccc(S(C)(=O)=O)cc1`, the “%Inh” value in the test with HIPK2 came to 24%; in the test on HIPK3, 0%; in the test on HIPK4, 0%; in the test with HPK1, 0%; in the test on HUNK, 0%; in the test with ICK, 32%. Moreover, the “%Inh” value in the test with IGF1R, in the test on IKK-alpha, with IKK-beta and with IKK-epsilon was 0% in each case.

Consider `CC(C)(C)OC(=O)NC1CCCN(c2cc(-c3ccc4c(N)n[nH]c4c3)nc(N)n2)C1` (stereo not shown) [GSK2286096], for which the “%Inh” value was 0% in the test on HIPK2; 12% with HIPK3; 0% in the test on HIPK4; 26% with HPK1; 5% in the test with HUNK; 7% with ICK. Besides, the “%Inh” value with IGF1R was found to be 0%; in the test on IKK-alpha, 0%; with IKK-beta, 0%; with IKK-epsilon it was 12%.

For `Fc1ccc(Nc2nccc(-c3c(-c4ccc(Cl)cc4)nn4ncccc34)n2)cc1F` [GW829058], the “%Inh” value with HIPK2 stood at 11%; with HIPK3, 36%; in the test on HIPK4 it was 19%; in the test with HPK1, 16%; in the test on HUNK, 40%; with ICK, 25%. Also, the “%Inh” value was 6% in the test with IGF1R, 34% in the test with IKK-alpha, 29% in the test with IKK-beta and 0% in the test on IKK-epsilon.

In the case of `COc1ccc(Nc2nccc(N3CCC(NC(=O)Nc4ccc5c(c4)OCO5)C3)n2)cc1` (stereo not shown) [GSK1379745], the “%Inh” value with HIPK2 was 0%; in the test with HIPK3, 23%; with HIPK4, 9%; with HPK1 it was 67%; in the test with HUNK it was 11%; in the test on ICK it was 0%. The “%Inh” value in the test on IGF1R was 0%; in the test with IKK-alpha, 7%; with IKK-beta, 9%; in the test on IKK-epsilon, 12%.

For the molecule `Cc1ccc(C)c(NC(=O)NCCNc2ccnc(Nc3ccc(F)cc3)n2)c1` [GSK1379878], the “%Inh” value with HIPK2 is on record as 0%; in the test on HIPK3 it was 0%; in the test on HIPK4, 0%; in the test with HPK1 it was 28%; with HUNK, 0%; with ICK, 0%. The “%Inh” value in the test with IGF1R is on record as 0%; in the test on IKK-alpha, 0%; with IKK-beta it was 0%; in the test with IKK-epsilon, 9%.

Take `FC(F)(F)c1ccc(-c2cc(-c3c[nH]nc3-c3ccccn3)ccn2)cc1` [GW599550]: the “%Inh” value is 0% in the test with HIPK2; 21% in the test on HIPK3; 0% in the test on HIPK4; 26% in the test with HPK1; 0% in the test on HUNK; 0% with ICK. The “%Inh” value in the test with IGF1R is 28%; in the test on IKK-alpha, 0%; with IKK-beta it was 0%; in the test on IKK-epsilon, 47%.

Take `COc1ccc(NC(=O)c2ccc(-c3cc(-c4nnc(C)o4)ccc3C)cc2)cc1` [GW595885]: the “%Inh” value in the test on HIPK2 came to 0%; in the test on HIPK3, 10%; with HIPK4 it was 0%; in the test with HPK1, 24%; in the test on HUNK, 3%; in the test with ICK it was 4%. In addition, the “%Inh” value was 0% in the test with IGF1R, 25% with IKK-alpha, 24% with IKK-beta and 0% in the test with IKK-epsilon.
